Screening results (PubChem)
Pf growth 96h = P. falciparum growth inhibition at 96 hours; P. falciparum luciferase reporter growth, 96 h; Potency, µM (series often up to 28.7 µM), most hits filed as inhibitors; AID 504834; 320,000 tested, 6.9% active
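Compounds incubated with erythrocytes infected by luciferase-expressing P. falciparum (2% hematocrit, 0.05% parasitemia final) for 96 hours, 37 C in 5% CO2. Growth inhibition scored as decreased luciferase luminescence.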
Shiga inhibitor = inhibitors of Shiga toxin in Vero cells; Vero cells, Shiga toxin protein synthesis inhibition reporter; inhibition, % at 38.7 µM; AID 2315; 290,000 tested, 9.2% active; in the data active means inhibition mostly above about 28%, no sharp cut-off; inactive means mostly below about 43%
Cycloheximide cs = counter-screen for Shiga toxin inhibitors: cycloheximide protein synthesis inhibition. cell reporter, cycloheximide protein synthesis inhibition counterscreen. max response, %. 300,000 tested, 12% active; in the data active means max response mostly above about 13%, no sharp cut-off; inactive means mostly below about 14%; further: read at 38.3 µM for the half of the compounds with a filed dose
Pf growth 48h = inhibits P. falciparum growth in the first generation, 48 h; P. falciparum luciferase growth in erythrocytes, 48 h; Potency, µM (top dose mostly 28.7 µM), most hits filed as inhibitors; 310,000 tested, 5.9% active; AID 504832
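Cell-based growth assay: transgenic P. falciparum expressing firefly luciferase, cultured in red cells within RPMI 1640 containing 0.5% w/v Albumax, 24 mM bicarbonate and gentamycin. A drop in luciferase activity indicates inhibition.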
Numbers stand for hits; – = inactive; ? = inconclusive; · = no result given; [ ] = another dose, or the depositor's remark. Hits are enriched below; roughly 21% of the tested compounds scored in any of these assays. Unless noted, the call rests on the fitted dose curve; in most records, active means well fitted inhibition curve with a large enough effect; inconclusive means small, poorly fitted or top-dose-only effect, or another doubt; inactive means no such curve, though single readings can be large or run the other way.

SMILES | Pf growth 96h | Shiga inhibitor | Cycloheximide cs | Pf growth 48h
Nc1c2c(nc3c1CCC3)CCCC2 | 3.8µM | – | – | 4.8µM
COc1cccc(N/C(N)=N/c2nc(C(F)(F)F)cc(=O)[nH]2)c1 | – | – | – | –
O=C1c2ccccc2C(=O)N1CCc1c[nH]c2ccccc12 | – | 95 | 48 | –
CCOc1ccc(/C=N/N(C)c2ccccc2)cc1OC | – | 64 | 25 | ·
NC(=O)c1ccccc1OCC(=O)N1CCc2ccccc2C1 | – | – | – | –
CC(=O)Nc1oc(-c2cccc3ccccc23)nc1C#N | – | · | · | –
CCn1cc(CN2CCC(n3nccc3NC(=O)c3cccc(F)c3)CC2)cn1 | – | – | – | –
CC1=C(C)/C(=N\OC(=O)/C=C/c2ccccc2)C=CC1=O | ? | – | – | 10µM
O=C1NC(=O)[C@@H]2C3c4ccccc4C=CN3[C@H](C(=O)c3cccs3)[C@H]12 (stereo partly drawn) | ? | – | 31.2 | –
COc1ccc(-c2ccc(CCC(=O)O)n2-c2ccccc2OC)cc1 | – | – | – | –
CC(=O)Nc1nonc1-n1nnc(C(=O)NCc2ccccc2)c1C | 2.33µM | – | – | –
Cn1cnnc1SCC(=O)Nc1ccc2nc(SCc3ccccc3)sc2c1 | – | 101 | 90 | ·
Cc1nnc(SCC(=O)NC2CC2)s1 | 13.1µM | – | – | –
C=C1CCN([C@@H](C)C(=O)NCCCCCC)S(=O)(=O)c2ccccc21 | – | – | – | –
Cc1ccc(CC(=O)N2CCN(c3ccc([N+](=O)[O-])cc3)CC2)cc1 | ? | – | – | –
N#CC(C(=O)NCCc1ccccc1)c1nc2ccccc2nc1N1CCCCC1 (stereo not drawn) | – | – | – | ?
COc1ccc(-c2nnc3n2N=C(c2cc(OC)ccc2OC)CS3)cc1 | · | – | – | ·
CSc1ncc(OCc2ccccc2)c(=O)[nH]1 | – | – | – | –
Cc1cc2c(cc1C)CSC(c1ccccc1O)SC2 | · | – | – | –
COc1cccc(NC(=O)C(NC2CCCC2)c2ccccc2)c1 (stereo not drawn) | ? | – | – | ?
Cc1cc(C)cc(-n2ncc3c2CCCC3NC(=O)CCN2CCCC2=O)c1 (stereo not drawn) | ? | – | – | –
O=C(O)c1ccc(/C=N/Nc2ccc(F)cc2F)cc1 | – | 131.2 | 40.4 | –
O=C1CCCC2=C1C(c1ccc(O)c(O)c1)Nc1ccc3ncccc3c12 (stereo not drawn) | – | 33 | – | –
N=c1c(C(=O)NCCc2ccccc2)cc2c(=O)n3ccccc3nc2n1CCCN1CCOCC1 | ? | – | – | 2.1µM
COC(=O)[C@@]12CCCN1[C@H](c1ccc(-c3ccc(OC)cc3)cc1)[C@@H]1C(=O)N(C)C(=O)[C@@H]12 | 9.3µM | · | · | 5.9µM
SMILES | Pf growth 96h | Shiga inhibitor | Cycloheximide cs | Pf growth 48h
CCOC(=O)c1c(C)nc2sc3c(=O)n(-c4ccc(C(C)=O)cc4)cnc3c2c1-c1ccc(OC)cc1 | – | – | – | –
O=C(NCC(=O)c1ccccc1)OCc1ccc([N+](=O)[O-])cc1 | 13.1µM | · | 29.6 | –
Cc1cc(C(=O)OCC(=O)Nc2ccccc2[N+](=O)[O-])c2ccccc2n1 | – | – | – | ?
Cc1cc(C)cc(NC(=S)N2CCC(NC(=O)C3CC3)CC2)c1 | – | – | – | –
Cc1ncsc1CCC(=O)N1CCCC(Nc2ccc(F)c(F)c2)C1 (stereo not drawn) | 12µM | – | – | –
C=C(C)C1Cc2c(C)nn(-c3nc(C)cc(C)n3)c2C1 (stereo not drawn) | 13µM | – | – | ?
FC(F)(F)C1=CC(c2ccccc2)=NCCN1 | ? | – | – | ?
CCN(CC)CCC[C@H](C)Nc1ccnc2cc(Cl)ccc12 | 0.043µM | · | · | 0.048µM
CCOC(=O)c1sc(NC(=O)CSc2ncccn2)nc1C | 13µM | 41 | – | –
Oc1ccc(-c2n[nH]c(=S)n2-c2ccc3c(c2)OCCO3)cc1 | ? | 59 | 37 | –
CC(=O)Nc1ccc(C(=O)OCC(=O)Nc2c(F)cccc2F)cc1 | – | – | – | –
CCn1cc(C(=O)O)c(=O)c2cc(F)c(N3CCN(C(=S)NC(=O)c4ccccc4C)CC3)cc21 | ? | – | – | ?
O=C(NCCc1c[nH]c2ccccc12)C(=O)NCC1OCCCN1S(=O)(=O)c1ccccc1 (stereo not drawn) | ? | – | – | 9.3µM
COc1ccc(C)cc1S(=O)(=O)NC(C)C(=O)NC1CC1 (stereo not drawn) | ? | – | – | –
O=C1C=C(c2ccc(C(=O)O)cc2)C[C@@H](c2ccc3c(c2)OCO3)C1 | – | · | · | –
CCN(Cc1cnn(C)c1)C(=O)c1cc(COc2ccc(F)cc2F)on1 | – | – | 15 | –
c1ccc(CNc2ncnc3nc[nH]c23)nc1 | – | – | – | –
O=C(Nc1ccc(S(=O)(=O)N2CCOCC2)cc1)c1ccc([N+](=O)[O-])o1 | ? | 61 | 19 | 10µM
COc1cccc(CC(NC(C)=O)C(=O)NC2CCN(C(=O)Nc3ccc(C)cc3)CC2)c1 (stereo not drawn) | – | – | – | –
COc1cccc(-c2nnc3n2N=C(c2cc(OC)ccc2OC)CS3)c1 | ? | – | – | ?
CC(C)(C)OC(=O)CNC(=O)c1nc[nH]c1C(=O)N1CCNCC1 | – | · | · | –
O=C(NCCCC(=O)N1CCCCC1)c1ccc(Cl)cc1 | – | – | – | –
O=C(COC(=O)CNC(=O)c1ccc(Cl)cc1Cl)NC1CCCCCCC1 | – | · | · | –
O=C(CS(=O)(=O)c1ccccc1)NCc1ccccc1 | – | – | – | –
COc1ccc(C2c3ccc(O)cc3Oc3ncn(Cc4ccccc4)c(=N)c32)cc1OC (stereo not drawn) | ? | – | – | 12µM
SMILES | Pf growth 96h | Shiga inhibitor | Cycloheximide cs | Pf growth 48h
CC1(C)CC(=O)C2=C(C1)N(c1ccccc1)C(N)=C(C#N)C2c1cccnc1 (stereo not drawn) | 13.1µM | – | – | ?
Cc1onc(-c2ccccc2Cl)c1C(=O)Nc1nnc(-c2ccc(F)cc2)s1 | – | – | – | –
COC(=O)[C@@]12CCCCN1[C@H](c1ccc(-c3cc(C(C)=O)cs3)cc1)[C@H]1C(=O)N(C)C(=O)[C@H]12 | – | · | · | ?
O=C(Nc1ccccc1)Nc1nnc(-c2ccccc2)s1 | – | – | – | –
Cc1sc(NC(=O)C2CCCCC2)c(C#N)c1-c1ccccc1 | – | 142 | 57 | –
COc1ccc(OC)c(Nc2c3ccccc3nc3ccccc23)c1 | ? | – | – | 1.7µM
Cc1nc(SCC(=O)c2c[nH]c3ccccc23)n[nH]1 | – | – | – | –
Cc1ccc(C2(C)NC(=O)N(CC(=O)NNC(=O)c3ccccc3)C2=O)cc1 (stereo not drawn) | – | · | · | –
COc1cccc(N2CCN(C(=O)c3ccc(CS(=O)c4ccc(C)cc4)o3)CC2)c1 (stereo not drawn) | ? | – | – | –
COCc1ccc(C(=O)N2CCCC(C(=O)c3cc(F)ccc3F)C2)s1 (stereo not drawn) | ? | – | – | ?
CC(=O)c1ccc(N2C(=NC(=O)CCc3ccccc3)SC3CS(=O)(=O)CC32)cc1 (stereo not drawn) | ? | – | – | –
N/C(=N\OC(=O)Cc1ccc(Cl)cc1)c1ccccn1 | – | – | 19.9 | ·
CCN(CC)S(=O)(=O)c1cccc(-c2nnc(SCC(=O)NC3CCCCCCC3)n2N)c1 | · | – | – | –
